In the library only some 7.5% were active in any assay of this set; here they are far more common.
SMN2 splice up – enhancers of SMN2 splice variant expression. HEK293 SMN2-luciferase splicing reporter, luminescence, 30-36 h. Potency, µM (titrated, usually from 46.1 µM), without a hit: top-dose activity change, positive = activation, actives largely listed as activators. 2.8% of 210,000 active. AID 1458; also: % of control where 0% means no effect; nearly all actives have a fitted effect of over 55% in size
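HEK293 cells carry an SMN2 minigene-luciferase reporter in which exon 7 inclusion puts luciferase in frame. Cells were seeded at 2000 cells/well, attached for 10-12 hours, then exposed to compounds for 30-36 hours at 37C before ONE-Glo luminescence.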
NPC1 promoter act – NPC1 promoter activation. Huh7 NPC1 promoter luciferase reporter, 24 h. 2.4% of 320,000 active. Potency, µM (doses to about 9.22 µM), for inactives: at the highest dose activation, usual class: activators; also: % of control where 0% means no effect; nearly all actives have a fitted effect of over 60% in size
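Stable NPC1-promoter luciferase Huh7 line; cpd (DMSO) 24 h, 37 °C, 5% CO2; Amplite luciferase reagent 10 min RT; luminescence readout. qHTS format.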
FLuc counter – inhibits or activates purified firefly luciferase, miR-21 counter-screen; purified FLuc, Km substrates, luminescence inhibition; Potency, µM (doses to about 57.5 µM), for inactives: at the top dose activity change, negative = inhibition, most hits filed as inhibitors; 6.9% of 360,000 active;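 also: plate controls were vehicle for no effect and reference inhibitor for full effect; nearly all actives have a fitted effect of over 55% in size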
Target sequence (P08659 whole entry, looked up): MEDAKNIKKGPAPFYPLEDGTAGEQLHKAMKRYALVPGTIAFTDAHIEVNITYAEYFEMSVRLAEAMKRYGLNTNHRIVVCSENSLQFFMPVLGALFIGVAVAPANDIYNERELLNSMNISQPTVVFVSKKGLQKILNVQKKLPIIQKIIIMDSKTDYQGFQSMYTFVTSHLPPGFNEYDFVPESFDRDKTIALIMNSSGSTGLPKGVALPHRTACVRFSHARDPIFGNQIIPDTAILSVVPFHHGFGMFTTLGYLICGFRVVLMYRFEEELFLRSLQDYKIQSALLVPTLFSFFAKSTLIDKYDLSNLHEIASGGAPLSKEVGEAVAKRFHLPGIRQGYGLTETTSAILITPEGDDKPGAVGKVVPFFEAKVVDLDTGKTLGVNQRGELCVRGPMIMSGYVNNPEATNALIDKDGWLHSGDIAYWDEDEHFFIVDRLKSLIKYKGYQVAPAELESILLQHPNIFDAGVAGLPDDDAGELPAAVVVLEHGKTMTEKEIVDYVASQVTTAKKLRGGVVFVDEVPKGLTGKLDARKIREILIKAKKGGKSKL
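Purified P. pyralis luciferase (10nM final) with 10uM D-luciferin and 10uM ATP (Km levels) in 50mM Tris acetate pH 7.5, 10mM Mg acetate, 0.01% Tween-20, 0.05% BSA; qHTS 6-point titration, ~60 µM downward; luminescence read.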
ELG1 genotoxic – inducers of genotoxicity in HEK293T ELG1-luciferase cells; HEK293T ELG1-luciferase reporter, luminescence, 16 h; Potency, µM (doses to about 46 µM), for the others: at the highest dose activity change, positive = activation, hits mostly activators; 1.3% of 330,000 active; also: % of control where 0% means no effect; nearly all actives have a fitted effect of over 60% in size
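Genotoxic stress is detected as increased luminescence from luciferase-tagged ELG1 in HEK293T cells, measured with ONE-Glo after a 16 hr treatment at 37 °C.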
Rab9 promoter act – activators of Rab9 promoter. Huh7 Rab9 promoter-luciferase reporter, luminescence, 24 h. Potency, µM (series often up to 9.22 µM), for the others: at the top dose activation, negative = inhibition, hits mostly activators. 2.8% of 320,000 active; also: % of control where 0% means no effect; nearly all actives have a fitted effect of over 60% in size
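Promoter activation is measured as luciferase luminescence in Huh7 cells stably transfected with a Rab9 promoter–luciferase construct, following 24 h compound exposure at 37 °C and 10 min reagent incubation at ambient temperature.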
Numbers without * were called inactive; ? = inconclusive; . = no result shown; [ ] = dose if it differs, or a comment. Calls follow the shape of the dose curve; as a rule, active = well fitted curve in the direction sought with a large enough effect; inconclusive = small, poorly fitted or top-dose-only effect, or another doubt; inactive = no such curve, though single readings can be large; an effect the other way counts as inactive or inconclusive. Potency is read from the fitted curve at half-maximal effect.

SMILES	SMN2 splice up	NPC1 promoter act	FLuc counter	ELG1 genotoxic	Rab9 promoter act
CCc1c(C(=O)NN2C(=O)C3CCCCC3C2=O)csc1C (configuration not stated)	17%	6%	?	-3%	8%
O=[N+]([O-])c1nn(-c2ccc3c(c2)OCCO3)n(O)c1=Nc1ccc(Cl)cc1	-60%	-5%	?	1%	-8%
CC1CCN(C(=O)c2cc(-c3cccc(Cl)c3)on2)CC1	?	.	24µM*	.	.
O=C(N/N=C\c1ccncc1)c1ccccc1O	25%	13%	9.5µM*	-5%	-1%
COc1ccc(CCC(=O)OCc2csc(CC(=O)Nc3ccccc3C)n2)cc1	.	-4%	6%	-2%	0%
COc1ccc(OCC(=O)N/N=C(\C)CC(=O)Nc2cccc([N+](=O)[O-])c2)cc1	0%	-2%	-17%	-2%	6%
CN(C(=O)c1ccc(NC(=O)Cc2ccc(NC(=O)C3CCCN(C(=O)C4CC4)C3)cc2)cc1)C1CC1 (configuration not stated)	.	0%	?	5%	0%
Cc1ccc(NC(=O)C(=O)NCC(c2cccnc2)N2CCN(Cc3ccccc3)CC2)cc1Cl (configuration not stated)	.	.	-1%	.	.
CCCCOc1ccccc1NC(=O)CC1Sc2ccccc2NC1=O (configuration not stated)	-3%	.	0%	.	.
O=C(Nc1cc(C(F)(F)F)ccc1Cl)c1noc2c1CCCCC2	12%	.	?	.	.
COCCn1c(C)cc(C(=O)CSc2nc3ccccc3o2)c1C	7.9µM*	0.63µM*	1.3µM*	?	0.35µM*
O=C(Nc1ccc(Br)c(Cl)c1)c1ccco1	?	?	21µM*	21µM*	3.5µM*
Cc1ccc(N=c2c([N+](=O)[O-])nn(-c3ccc(Cl)cc3)n2O)cc1C	4%	1.6µM*	-10%	-4%	1.3µM*
CN(C)c1ccc(/C=C2\SC(=O)N(CCc3nnc(N)s3)C2=O)cc1	.	0.1µM*	0.13µM*	?	?
CCCCNc1ncnc2c1nnn2C	.	.	-2%	.	.
O=C(O)COc1ccc(/C=C/C(=O)c2ccc(C3CCCCC3)cc2)cc1	.	?	0.38µM*	3%	?
Cc1ccc(C)c(OCCn2cc(C(=O)c3cccs3)c3ccccc32)c1	-13%	.	-2%	.	.
Cc1nc(Nc2nc3ccccc3o2)nc2c1CCC2	2µM*	?	1.7µM*	?	?
CC1CCc2c(sc3nc(-c4cc5ccccc5oc4=O)nc(Cl)c23)C1 (configuration not stated)	2%	.	2.4µM*	.	.
CC(C)CN1C(=O)C(=O)N(CC(=O)c2ccc3c(c2)CCCC3)C1=O	.	2%	-9%	11%	-3%
O=C(COc1ccc(Cl)cc1)NCc1cn2cc(Cl)ccc2n1	14%	-1%	-10%	-1%	0%
COC(=O)CC1c2ccccc2C=C(/C=C/c2ccc3c(c2)OCO3)N1C(=O)OC (configuration not stated)	-11%[9.22 µM]	.	.	.	.
CC(C)c1nnc(NC(=O)c2ccc3ccccc3c2)s1	.	1µM*	2.1µM*	?	1µM*
CC(=O)Nc1ccc(C(=O)COC(=O)C2CC2C)c(F)c1 (configuration not stated)	.	1.4µM*	2.1µM*	?	1.4µM*
CCCCCCn1c(/C=C/c2ccccc2)nc2ccccc21	-82%	.	3µM*	.	.
SMILES	SMN2 splice up	NPC1 promoter act	FLuc counter	ELG1 genotoxic	Rab9 promoter act
COCCCNC(=O)c1ccc2c(c1)ncn2-c1ccc(C)cc1C	.	-7%	7%	-1%	-2%
Cc1ccc(-c2cc(C(=O)Nc3cccnc3)c3ccccc3n2)o1	3%	0%	6µM*	0%	16%
CCS(=O)(=O)Nc1cc(-c2cn3ccc(C)cc3n2)ccc1C	?	.	12µM*	.	.
Cc1ccc(NC(=O)Cc2noc3ccccc23)nc1	25%	15%	?	5%	-3%
CCOc1ccc(C(=O)Nc2ccc3c(c2)OCCO3)cc1[N+](=O)[O-]	-28%	0%	?	-13%	21%
O=C(CSc1nc2ccc(NC(=O)CSc3nnnn3-c3ccccc3)cc2s1)Nc1ccccc1	-29%	-4%	5%	13%	-2%
Cc1noc(NS(=O)(=O)c2ccc(N/C=C/C(=O)c3ccncc3)cc2)c1C	3%	1%	-2%	3%	-9%
COc1ccc(C(=O)N=c2sc3ccccc3n2C)cc1	2.5µM*	3.2µM*	1.7µM*	?	2.5µM*
O=C(O)c1cccc(NC(=S)NC(=O)c2ccc(-c3ccc(Cl)cc3)o2)c1	73%	18%	15µM*	9%	?
CCc1ccc(OCC(=O)N2CCc3ccccc32)cc1	.	3.5µM*	2.7µM*	?	2.2µM*
O=C(/C=C/c1ccccc1Cl)Nc1cccnc1	.	1.1µM*	1.3µM*	4.1µM*	1.8µM*
Cc1ccc(S(=O)(=O)Nc2ccc3nc(C)sc3c2)cc1	-52%	-3%	-2%	-3%	-3%
COC(=O)c1sccc1NC(=O)c1ccc2c(c1)OCO2	27%	0%	6%[2.3 µM]	3%	-2%
O=c1c2ccccc2sn1-c1cc(S(=O)(=O)N2CCOCC2)ccc1N1CCCC1	14%	12%	5.4µM*	-1%	-2%
CC(=O)/C(=C\c1ccccc1F)C(=O)c1ccccc1	-8%[9.22 µM]	.	.	.	.
Cc1cccc(NC(=O)c2cc3ccccc3oc2=O)c1	.	1.1µM*	0.6µM*	2.1µM*	1.4µM*
O=C(Nc1ccc(Cl)cc1C(=O)Nc1ccncc1)c1ccco1	32µM*	2%	-17%	-12%	8%
COc1cccc(/C=N\NC(=O)c2ccc(C)nc2)c1	.	23%	19µM*	11%	13%
Cc1cc(C(=O)CSc2nnc(-c3ccccc3F)o2)c(C)n1Cc1cccs1	-30%	-3%	?	1%	-6%
O=C1CCCC/C1=C\Nc1ccc(Cl)cn1	?	?	17µM*	?	?
O=C(N/N=C1/CCc2ccccc21)C1CC1	22%	7%	?	?	18%
COc1ccc(CCNC(=O)CCC(=O)n2ncc3ccc(Cl)cc32)cc1OC	.	-4%	7%	5%	6%
C/C(CC(=O)Nc1ccc(Cl)c(C(F)(F)F)c1)=N\NC(=O)c1cccc(O)c1	13%	-2%	-12%	-3%	0%
CCCn1c(/C=C/c2cc[n+](C)cc2)nc2ccccc21	.	-5%	-1%	-2%	-2%
COc1ccc(CC(=O)Nn2c(-c3ccccc3)nc3ccccc3c2=O)cc1	-22%	1%	2%	-1%	-1%
Cc1cccc(CNC(=O)CCCN2C(=O)COc3ccc(C)cc32)c1	-5%	.	-11%	.	.
COc1ccccc1Cc1nc(-c2ccc(Br)o2)no1	8%	16%	19µM*	9%	12%
CCC/C=C(\CCC)C(NS(=O)(=O)CC12CCC(CC1=O)C2(C)C)c1ccc(C(=O)OC)cc1 (configuration not stated)	-25%	.	.	.	.
COc1ccc(NC(=O)c2ccc(COc3ccccc3)o2)cc1	-22%	-2%	24µM*	-1%	-1%
